Reference: PubChem BioAssay (Tox21)
Several values for one entry are separate records, joined by “and”; a condition that tells them apart may be missing. Equal values may be shown once. Records with an inconclusive call do not appear. Where a call stands in place of a potency, no number is given. The source holds several records for some structures; these can differ, active in one and inactive in another. Activity calls are given as the source filed them. Unless noted, calls come from the whole dose curve; as a rule, active = well fitted curve in the direction sought with a large enough effect in the repeat runs; inconclusive = weak or mixed curves; inactive = no such curve, though single readings can be large; an effect the other way counts as inactive or inconclusive.

Experiments:
[1] = qHTS assay for small molecules that induce genotoxicity in human embryonic kidney cells expressing luciferase-tagged ATAD5 (AID 651632); note: nearly all actives have a fitted effect of over 15% in size
Outline: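 Cells were seeded at 2,000 per well, dosed with compound, and incubated 16 hr at 37C in 5% CO2. Luciferase activity was then quantified after a 30 min room-temperature incubation with Amplite.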

[2] = qHTS assay for small molecule agonists of the p53 signaling pathway - cell viability (AID 651633; calls by dose curve; note: nearly all actives have a fitted effect of over 30% in size; note: potency is the fitted concentration of half-maximal effect)
Outline: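 p53RE-bla cells were treated with compound for 16 hours at 37 C. Cytotoxicity was then measured as CellTiter-Glo luminescence after 30 min at room temperature.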

[3] = qHTS assay for small molecules that induce genotoxicity in human embryonic kidney cells expressing luciferase-tagged ATAD5 - cell viability (AID 651634; calls by dose curve; note: nearly all actives have a fitted effect of over 25% in size)
Outline: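 Cells (HEK293T, luciferase-tagged ATAD5) are seeded at 2,000 per well, dosed with compound or DMSO vehicle, and incubated 15.5 hr at 37C and 5% CO2. CellTiter-Fluor is added for 30 min before fluorescence is measured.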

[4] = qHTS assay for small molecule disruptors of the mitochondrial membrane potential - cell viability (AID 720634; calls by dose curve; note: nearly all actives have a fitted effect of over 20% in size; note: potency is the fitted concentration of half-maximal effect)
Outline: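 Cytotoxicity was measured by ATP quantitation in HepG2 wells that had first been treated with compound for 1 hr and stained with m-MPI dye; CellTiter-Glo incubation was 30 min at room temperature.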

[5] = qHTS assay for small molecule disruptors of the mitochondrial membrane potential (AID 720635); note: potency is the fitted concentration of half-maximal effect
Outline: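 HepG2 cells exposed to compound 1 hr at 37C, then Mito-MPS dye 30 min. Ratio read of aggregate (540/590 nm) versus monomer (490/535 nm) fluorescence.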

[6] = qHTS assay to test for compound auto fluorescence at 590 nm (red) in HepG2 cells (AID 720674)
Outline: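 Fluorescence at 590 nm emission following 540 nm excitation was recorded from HepG2 wells one hour after compound transfer, with DMSO-only wells as vehicle and Rose Bengal sodium equivalency as the scale.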

[7] = qHTS assay to test for compound auto fluorescence at 535 nm (green) in HepG2 cells (AID 720675)
[8] = qHTS assay to test for compound auto fluorescence at 460 nm (blue) in HEK293 cells (AID 720678)
Outline: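 Blue read-out at excitation 405 nm and emission 460 nm follows overnight compound exposure of HEK293 cells at 37C in 5% CO2. Activity is given as auto fluorescence equivalency to triamterene.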

[9] = qHTS assay to test for compound auto fluorescence at 590 nm (red) in HEK293 cells (AID 720679)
Outline: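 Red channel, Ex/Em 540/590nm; signal expressed as equivalency to Rose Bengal sodium. HEK293, 2,000 cells/well, 10% dialyzed FBS; 23 nL compound pinned after 4-5 hr attachment; overnight 37C/5% CO2 before reading.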

[10] = qHTS assay to test for compound auto fluorescence at 535 nm (green) in HEK293 cells (AID 720680)
[11] = qHTS assay to test for compound auto fluorescence at 460 nm (blue) in HEK293 cell free culture (AID 720681)
Outline: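 Compounds were added to cell-free DMEM with 10% FBS and fluorescence read directly. The blue channel used 405 nm excitation and 460 nm emission, with triamterene as the reference fluorophore.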

[12] = qHTS assay to test for compound auto fluorescence at 535 nm (green) in HEK293 cell free culture (AID 720682)
Outline: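 Green-label autofluorescence (485 nm excitation, 535 nm emission) measured on compound added to cell-free culture medium (DMEM, 10% FBS). Output is expressed relative to fluorescein.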

[13] = qHTS assay to test for compound auto fluorescence at 590 nm (red) in HepG2 cell free culture (AID 720684)
Outline: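 Rose Bengal sodium served as the reference for red signal. Test compounds were dispensed into serum-containing MEM (10% FBS) without cells, and plates were read at 540/590 nm.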

[14] = qHTS assay to test for compound auto fluorescence at 460 nm (blue) in HepG2 cell free culture (AID 720685)
Outline: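 Cell-free plates of MEM plus 10% FBS received 23 nL compound or DMSO vehicle; blue-channel (405/460 nm) intensity scored against triamterene as reference fluorophore.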

[15] = qHTS assay to test for compound auto fluorescence at 535 nm (green) in HepG2 cell free culture (AID 720686)
[16] = qHTS assay to test for compound auto fluorescence at 460 nm (blue) in HepG2 cells (AID 720687)
Outline: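 HepG2 cells in MEM with 10% FBS, attached overnight at 37 C, were exposed to compound or DMSO for 1 hr at 37 C, 5% CO2. Blue fluorescence was read at 405/460 nm, with triamterene as reference fluorophore.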

[17] = target: Glucocorticoid receptor (Homo sapiens) (UniProt P04150); test: qHTS assay to identify small molecule antagonists of the glucocorticoid receptor (GR) signaling pathway (AID 720692; active = well fitted inhibition curve with a large enough effect in the signal ratio in the repeat runs, not every such curve was filed as active; the % refers to the signal ratio; note: potency is the fitted concentration of half-maximal effect)
Glucocorticoid receptor (Homo sapiens), sequence (P04150 whole entry, looked up): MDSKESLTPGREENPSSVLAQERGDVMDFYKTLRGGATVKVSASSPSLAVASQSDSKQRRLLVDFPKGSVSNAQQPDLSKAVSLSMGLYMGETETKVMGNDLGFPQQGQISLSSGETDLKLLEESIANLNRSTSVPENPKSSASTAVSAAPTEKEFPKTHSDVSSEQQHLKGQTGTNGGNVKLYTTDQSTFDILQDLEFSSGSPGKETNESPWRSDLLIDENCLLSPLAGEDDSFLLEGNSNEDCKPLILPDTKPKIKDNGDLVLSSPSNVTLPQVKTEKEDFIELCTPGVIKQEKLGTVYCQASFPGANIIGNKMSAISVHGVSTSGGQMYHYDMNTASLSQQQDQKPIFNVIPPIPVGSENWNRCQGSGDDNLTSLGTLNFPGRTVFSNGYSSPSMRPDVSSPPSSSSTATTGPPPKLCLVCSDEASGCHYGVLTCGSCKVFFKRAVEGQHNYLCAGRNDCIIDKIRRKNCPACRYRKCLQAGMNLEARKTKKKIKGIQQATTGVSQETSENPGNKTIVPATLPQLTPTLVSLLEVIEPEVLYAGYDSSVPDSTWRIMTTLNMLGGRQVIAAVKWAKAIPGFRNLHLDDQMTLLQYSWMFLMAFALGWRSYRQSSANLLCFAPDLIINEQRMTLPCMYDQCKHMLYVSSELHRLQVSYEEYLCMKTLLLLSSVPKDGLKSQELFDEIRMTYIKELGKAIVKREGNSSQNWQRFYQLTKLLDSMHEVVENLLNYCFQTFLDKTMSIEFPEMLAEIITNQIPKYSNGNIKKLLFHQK
Outline: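 Antagonism was scored as loss of dexamethasone-driven (5 nM final) reporter signal in HeLa cells bearing a glucocorticoid response element–beta-lactamase construct, after 18 h compound exposure at 37 C and 2 h FRET substrate loading.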

[18] = qHTS assay to test for compound auto fluorescence at 590 nm (red) in HEK293 cell free culture (AID 720683)
Outline: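 Cell-free wells of DMEM with 10% FBS received compound, and intrinsic fluorescence was read at excitation/emission 540/590 nm. Values expressed as equivalence to Rose Bengal sodium.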

[19] = target: Glucocorticoid receptor (Homo sapiens) (UniProt P04150); test: qHTS assay to identify small molecule agonists of the glucocorticoid receptor (GR) signaling pathway (AID 720691; active = well fitted activation curve with a large enough effect in the signal ratio in the repeat runs, not every such curve was filed as active; the % refers to the signal ratio)
Outline: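 Steps: seed GR-bla HeLa cells, incubate 4 h at 37 C/5% CO2; pin-transfer DMSO-dissolved compounds; incubate 18 h at 37 C; add LiveBLAzer B/G FRET substrate; after 2 h at room temperature, measure fluorescence.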

Row | SMILES | Potency [1] | Potency [2] | Potency [3] | Potency [4] | Potency [5] | outcome [6] | outcome [7] | Potency [8] | outcome [9] | outcome [10] | Potency [11] | outcome [12] | outcome [13] | Potency [14] | outcome [15] | Potency [16] | Potency [17] | outcome [18] | Potency [19]
1 | CC(C)CC(C)(c1ccc(O)cc1)c1ccc(O)cc1 | inactive | 68.7 µM (active) and 61.1 µM (active) | inactive | 34.4 µM (active) and 27.3 µM (active) | 6.87 µM (active) and 6.86 µM (active) | inactive | inactive | inactive | inactive | inactive | inactive | inactive | inactive | inactive | inactive | inactive | 19.5 µM (active) | – | –
2 | CC(=O)c1cc(C(C)(C)C)cc2c1CCC2(C)C | inactive | 54.5 µM (active) | inactive | – | 30.6 µM (active) | inactive | inactive | inactive | inactive | inactive | inactive | inactive | inactive | inactive | inactive | inactive | – | inactive | inactive
3 | CCCCOCN(C(=O)CCl)c1c(CC)cccc1CC | inactive | inactive | inactive | – | – | inactive | inactive | inactive | inactive | inactive | inactive | inactive | inactive | inactive | inactive | inactive | 21.9 µM (active) | inactive | inactive
4 | CCCCCCCCCCCCCC[P+](CCCCCC)(CCCCCC)CCCCCC (tested in a mixture with another compound) | inactive | 15.4 µM (active) | – | 24.3 µM (active) | 0.243 µM (active) | inactive | inactive | inactive | inactive | inactive | inactive | inactive | inactive | inactive | inactive | inactive | – | inactive | –
5 | Clc1ccc(C(Cl)(Cl)Cl)c(Cl)c1 | inactive | inactive | – | inactive | 61.6 µM (active) | inactive | inactive | inactive | inactive | inactive | inactive | inactive | inactive | inactive | inactive | inactive | – | inactive | –
6 | CCCCCCCCCC[N+](C)(C)CCCCCCCCCC | inactive | 26.6 µM (active) and 61.1 µM (active) | – | 26.6 µM (active) and inactive | 8.41 µM (active) and 24.3 µM (active) | inactive | inactive | inactive | inactive | inactive | inactive | inactive | inactive | inactive | inactive | inactive | – | inactive | –
7 | Oc1c(Cl)c(Cl)cc(Cl)c1Cl | inactive | inactive | – | inactive | 5.3 µM (active) | inactive | inactive | inactive | inactive | inactive | inactive | inactive | inactive | inactive | inactive | inactive | – | inactive | –
